From the supplement of paper PMC6555819 come the findings set out here.

In one test the test system is LXRb homodimer (NR concentration 270 nM). The experiment in a line: PBM binding z-score (relative to random genomic background probes); higher = stronger binding; sequences stand for … in GC…GCGATTGACAGCGTAGAATGAAGG
Put shortly: (§1)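 Antibodies against each partner of ligand-free nuclear receptor dimers (one per run) detected binding on custom Agilent 4×180K protein-binding microarrays after 1 h incubation. The double-stranded probes had 34-nt variable regions carrying direct-repeat seeds, single-nucleotide variants, half-site ablations and random human genomic background sequences. Binding z-scores, from regression-normalized fluorescence, use the random background probes as reference.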
GCTCGGAGGACAAGGTCAAAGCTTTGTCCGTAGA came in with a PBM binding z-score of 0.0189.

Regarding GCTAGTTGGTCAGTAAAAGGCCACACACCGGTCG, the PBM binding z-score is -0.629.

As for CCTTACGGGTCACTGACCGGTTATAGCATTTGGA, the PBM binding z-score worked out at 0.194.

As for CCTACTGGGCCACGAAGGGTCATTGATTCAGTGA, the PBM binding z-score was -0.798.

Sequence AGAATGAGGGCACGCTGAGTTGATAGCAGAGTAG showed a PBM binding z-score of -0.735.

In the case of GCTAACAGGCCATTTGGGTCACTCAATGACGGGC, the PBM binding z-score was -0.169.

The sequence TCGAGTAGGTTAGCGGCATTCAGAATGGCGTCGA came in with a PBM binding z-score of -1.3.

TATACAGGGTTAAAGGCCAGAGTACGAATGTCGA: the PBM binding z-score came to 0.834.

On to CGAACTAGGTCTTCCAGGACAGTGAATACATTGA, for which the PBM binding z-score was -0.706.

The sequence TTACCAAGGTGAGCTGAAGTCGTTGATCCAACTC came in with a PBM binding z-score of -1.23.

Sequence CGTGCAAGGTCAAGGTCAGTGAAAGAGACTCGAA registered a PBM binding z-score of 0.639.

As to CCGAGTAGGTTATGGGGCAATCAGGCAACGGTGA, the PBM binding z-score is -0.142.

GCAGACGGGTGAAACGCAGGTAACTCAGGGTGGC gave a PBM binding z-score of -1.12.

Sequence TATAGAGGGTCAAAGGCCAGAGTACGAATGTCGA registered a PBM binding z-score of 1.49.

In the case of GATACAGGGTCAGCTATAGGCCAGAGTATGGAAA, the PBM binding z-score was -0.306.

As for ATCTCTAGGTAAGACTCAGTTCAGGGAAGAACGC, the PBM binding z-score was 1.19.

Consider AATACAGGGTCATCGTAGGCCTGAGTACGCACAG, for which the PBM binding z-score was found to be 1.13.

As for TCTTGTAGATCACAGGTTAAGAAAGCCGAAGCCT, the PBM binding z-score is -0.0792.

Another test has as its system PPARa:RXRa (NR concentration 270 nM, RXRa partner concentration 90 nM). Described as above. The essentials: as §1
Take CCTTGCGGGTCACGAGGTTATAGCACGACGAGCG: the PBM binding z-score was found to be 5.87.

On to TCGAGTAGGTTACCAATGGGGCTTTCAGCTTTCT, for which the PBM binding z-score was determined as 0.836.

Sequence CGTCCAAGGACAAGGTCAGTGAAAGAGACTCGAA returned a PBM binding z-score of 2.39.

ATCTCTAGGTAAGACTCAGTTCAGAGAAGAACGC yielded a PBM binding z-score of -0.0205.

The sequence TCTTGTAGATCAACAGGAGGTTAAGAAAGATCGA gave a PBM binding z-score of 1.22.

With CCAGACAGGTGAGAAGGTAACTCAACCTCGATTA, the PBM binding z-score came to 0.894.

CTACCAAGGTGAGCAAGGTCGTTGATTACTATTC gave a PBM binding z-score of 1.59.

For AGTCAAAGTACACTAGGTAACGTAAGATTCAGCT, the PBM binding z-score stood at 0.196.

The sequence CGAACTAGGTCAGAAAAGGACAGTGAAGGATGAT came in with a PBM binding z-score of 2.87.

TCATATAGGTAAATGCTAGCTGAAAGTCCGATCT yielded a PBM binding z-score of 1.04.

TTACTAAGGTGAGCTGAGGTCGTTGATCCAACTC displayed a PBM binding z-score of 1.97.

In turn, ACTAGCAGGCCAAGTTTGGGTTACTCAAACAAAG returned a PBM binding z-score of -0.051.

For TTACCAAGGTGAGCTGAGGACGTTGATCCAACTC, the PBM binding z-score was found to be 0.258.

ATCTCTAGGTAAAAGTTCAATGAATCCCGAGGAT showed a PBM binding z-score of 4.88.

GTACCAAGGTGAATGGGTCGTTGATGAGTAGGCG displayed a PBM binding z-score of 1.71.

In turn, CAGCCTAGGTCAGGGCCAGTATCGGAGGAACGTT came in with a PBM binding z-score of 1.91.

CAAACTAGGTCAGGAGGTCAAAGTCCGCTTCCCG displayed a PBM binding z-score of 5.91.

Take TAGCCTAGGTCATTCGGGCCAGTATAGTGTCGGC: the PBM binding z-score stood at 3.55.

ACAGACAGGCGAGTGAAGGTAACTCAGCTGGACG: the PBM binding z-score is -0.25.

With GGAACCAGGGCATTCGAGTTGATAGCATGGCGAT, the PBM binding z-score is 1.69.

For ATATGTAGGTTATCGGGTCAGTCAGTTTGCGCAT, the PBM binding z-score came to 4.28.

In turn, CCTTACGGGTCACTGACAGGTTATATCATTTGGA returned a PBM binding z-score of 5.14.

For the sequence GCTCGGAGGACAAGGTCAAAGCTTTGTCCGTAGA, the PBM binding z-score was determined as 4.19.

As to GCTAGTTGGTCAGTAAAAGGCCACACACCGGTCG, the PBM binding z-score was found to be 0.0643.

With CCTTACGGGTCACTGACCGGTTATAGCATTTGGA, the PBM binding z-score worked out at 5.

CCTACTGGGCCACGAAGGGTCATTGATTCAGTGA returned a PBM binding z-score of 3.68.

For the sequence AGAATGAGGGCACGCTGAGTTGATAGCAGAGTAG, the PBM binding z-score was found to be 2.7.

The sequence GCTAACAGGCCATTTGGGTCACTCAATGACGGGC had a PBM binding z-score of 1.73.

In turn, TCGAGTAGGTTAGCGGCATTCAGAATGGCGTCGA registered a PBM binding z-score of 0.0919.

TATACAGGGTTAAAGGCCAGAGTACGAATGTCGA gave a PBM binding z-score of 3.84.

In turn, CGAACTAGGTCTTCCAGGACAGTGAATACATTGA showed a PBM binding z-score of 0.796.

In turn, TTACCAAGGTGAGCTGAAGTCGTTGATCCAACTC had a PBM binding z-score of 0.187.

In turn, CGTGCAAGGTCAAGGTCAGTGAAAGAGACTCGAA displayed a PBM binding z-score of 6.13.

Sequence CCGAGTAGGTTATGGGGCAATCAGGCAACGGTGA displayed a PBM binding z-score of 2.37.

The sequence GCAGACGGGTGAAACGCAGGTAACTCAGGGTGGC gave a PBM binding z-score of 0.266.

Turning to TATAGAGGGTCAAAGGCCAGAGTACGAATGTCGA, the PBM binding z-score came to 5.82.

Consider GATACAGGGTCAGCTATAGGCCAGAGTATGGAAA, for which the PBM binding z-score came to 4.24.

ATCTCTAGGTAAGACTCAGTTCAGGGAAGAACGC gave a PBM binding z-score of 0.432.

Turning to AATACAGGGTCATCGTAGGCCTGAGTACGCACAG, the PBM binding z-score worked out at 5.95.

The sequence TCTTGTAGATCACAGGTTAAGAAAGCCGAAGCCT showed a PBM binding z-score of 2.09.

In the next test the test system is PPARg:RXRa (NR concentration 180 nM, RXRa partner concentration 90 nM). The description is as above. Put shortly:
as §1
As for CCTTGCGGGTCACGAGGTTATAGCACGACGAGCG, the PBM binding z-score was 7.48.

On to TCGAGTAGGTTACCAATGGGGCTTTCAGCTTTCT, for which the PBM binding z-score was -0.121.

Sequence CGTCCAAGGACAAGGTCAGTGAAAGAGACTCGAA showed a PBM binding z-score of 0.883.

For the sequence ATCTCTAGGTAAGACTCAGTTCAGAGAAGAACGC, the PBM binding z-score was 0.366.

In turn, TCTTGTAGATCAACAGGAGGTTAAGAAAGATCGA came in with a PBM binding z-score of -0.0134.

CCAGACAGGTGAGAAGGTAACTCAACCTCGATTA: the PBM binding z-score is 0.669.

With CTACCAAGGTGAGCAAGGTCGTTGATTACTATTC, the PBM binding z-score was found to be 0.312.

Regarding AGTCAAAGTACACTAGGTAACGTAAGATTCAGCT, the PBM binding z-score is 1.13.

The sequence CGAACTAGGTCAGAAAAGGACAGTGAAGGATGAT showed a PBM binding z-score of 4.64.

In turn, TCATATAGGTAAATGCTAGCTGAAAGTCCGATCT had a PBM binding z-score of 0.413.

In the case of TTACTAAGGTGAGCTGAGGTCGTTGATCCAACTC, the PBM binding z-score came out at 0.363.

Turning to ACTAGCAGGCCAAGTTTGGGTTACTCAAACAAAG, the PBM binding z-score is -0.32.

With TTACCAAGGTGAGCTGAGGACGTTGATCCAACTC, the PBM binding z-score was -0.0163.

In turn, ATCTCTAGGTAAAAGTTCAATGAATCCCGAGGAT yielded a PBM binding z-score of 8.83.

GTACCAAGGTGAATGGGTCGTTGATGAGTAGGCG yielded a PBM binding z-score of 1.26.

The sequence CAGCCTAGGTCAGGGCCAGTATCGGAGGAACGTT yielded a PBM binding z-score of 0.418.

Turning to CAAACTAGGTCAGGAGGTCAAAGTCCGCTTCCCG, the PBM binding z-score turned out to be 8.99.

As to TAGCCTAGGTCATTCGGGCCAGTATAGTGTCGGC, the PBM binding z-score was determined as 1.61.

ACAGACAGGCGAGTGAAGGTAACTCAGCTGGACG displayed a PBM binding z-score of 0.686.

Sequence GGAACCAGGGCATTCGAGTTGATAGCATGGCGAT came in with a PBM binding z-score of 0.973.

The sequence ATATGTAGGTTATCGGGTCAGTCAGTTTGCGCAT yielded a PBM binding z-score of 6.83.

For CCTTACGGGTCACTGACAGGTTATATCATTTGGA, the PBM binding z-score came to 4.29.

The sequence GCTCGGAGGACAAGGTCAAAGCTTTGTCCGTAGA yielded a PBM binding z-score of 2.56.

The sequence GCTAGTTGGTCAGTAAAAGGCCACACACCGGTCG returned a PBM binding z-score of 0.521.

As to CCTTACGGGTCACTGACCGGTTATAGCATTTGGA, the PBM binding z-score stood at 3.68.

Regarding CCTACTGGGCCACGAAGGGTCATTGATTCAGTGA, the PBM binding z-score was 3.11.

AGAATGAGGGCACGCTGAGTTGATAGCAGAGTAG registered a PBM binding z-score of 2.69.

As for GCTAACAGGCCATTTGGGTCACTCAATGACGGGC, the PBM binding z-score turned out to be 0.912.

Sequence TCGAGTAGGTTAGCGGCATTCAGAATGGCGTCGA had a PBM binding z-score of -0.173.

Sequence TATACAGGGTTAAAGGCCAGAGTACGAATGTCGA returned a PBM binding z-score of 5.07.

Regarding CGAACTAGGTCTTCCAGGACAGTGAATACATTGA, the PBM binding z-score turned out to be 0.846.

TTACCAAGGTGAGCTGAAGTCGTTGATCCAACTC: the PBM binding z-score is -0.231.

Consider CGTGCAAGGTCAAGGTCAGTGAAAGAGACTCGAA, for which the PBM binding z-score amounted to 6.66.

Sequence CCGAGTAGGTTATGGGGCAATCAGGCAACGGTGA gave a PBM binding z-score of 3.61.

Sequence GCAGACGGGTGAAACGCAGGTAACTCAGGGTGGC yielded a PBM binding z-score of 0.241.

On to TATAGAGGGTCAAAGGCCAGAGTACGAATGTCGA, for which the PBM binding z-score was 8.05.

Sequence GATACAGGGTCAGCTATAGGCCAGAGTATGGAAA had a PBM binding z-score of 3.43.

For ATCTCTAGGTAAGACTCAGTTCAGGGAAGAACGC, the PBM binding z-score turned out to be 0.216.

AATACAGGGTCATCGTAGGCCTGAGTACGCACAG: the PBM binding z-score stood at 6.49.

In turn, TCTTGTAGATCACAGGTTAAGAAAGCCGAAGCCT came in with a PBM binding z-score of 2.74.
